Shown are actives, neighbours in structure and some others; about 4.8% of the full set was active somewhere.
ssDAF12 agonist – S. stercoralis DAF-12 nuclear receptor activators, primary screen, cell-based, luminescence, HEK293, GRIP1 co-expression, lit1-tk-luc. Nuclear hormone receptor DAF-12 (Strongyloides stercoralis). HEK293 ssDAF-12/GRIP1 lit1-tk-luc reporter; % of 3 µM dafachronic acid response. activation, % at 6.8 µM. hit rate 1% among 370,000;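 active = activation above the mean over all tested compounds plus 3 SD, cut at about 0.9% in these data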;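 note: 0% = DMSO-only wells and 100% = 3 µM delta7-dafachronic acid wells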
hcDAF-12 act – H. contortus DAF-12 nuclear receptor activators, primary screen, cell-based, luminescence, HEK293, lit1-tk-luc reporter. hit rate 1.4% among 370,000. HEK293 hcDAF-12 lit1-tk-luc reporter; 0% DMSO, 100% Δ7-dafachronic acid. activation, % at 6.8 µM. AID 652067, 2013;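 active = activation above the mean of all tested compounds plus 3 SD, cut at about 5.5% in these data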;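 note: 100% = response to 3 µM Δ7-dafachronic acid high control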
DAX1 inh-1 – DAX1 (NR0B1) inhibitors, primary screen, cell-based, HEK293, Gal4-DAX1, luciferase luminescence. Nuclear receptor subfamily 0 group B member 1 (Homo sapiens), P51843. HEK293 Gal4-DAX1 luciferase reporter. inhibition, % at 6.75 µM. hit rate 0.99% among 340,000. AID 504766, 2011;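 active = inhibition above the mean over all tested compounds plus 3 SD, cut at about 4.2% in these data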;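 note: 0% = DAX1-transfected cells with DMSO and 100% = empty-vector control cells with DMSO; inhibition shows as a rise in luminescence from relieved DAX1 repression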
Target sequence (P51843 207-470 limits assumed): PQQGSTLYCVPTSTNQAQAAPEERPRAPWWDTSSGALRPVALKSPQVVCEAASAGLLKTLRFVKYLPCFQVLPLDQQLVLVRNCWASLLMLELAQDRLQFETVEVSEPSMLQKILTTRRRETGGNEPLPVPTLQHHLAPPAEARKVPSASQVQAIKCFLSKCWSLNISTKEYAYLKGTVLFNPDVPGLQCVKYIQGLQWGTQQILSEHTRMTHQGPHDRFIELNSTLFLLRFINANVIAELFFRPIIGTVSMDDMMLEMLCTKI
SMARCA2 activ – SMARCA2 (BRM) function activators, primary screen, cell-based, luminescence, high throughput | MG213 cells, MMTV-luciferase reporter, dexamethasone, overnight | activation, % at 9.1 µM | hit rate 1% among 370,000 | AID 652017, 2013; in the data active = activation above about 7.8%;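 note: 0% = vehicle wells and 100% = reference activator wells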
DAX1 inh-2 – DAX1 (NR0B1) inhibitors on StAR promoter, primary screen, cell-based, luminescence, SF-1 (NR5A1), full-length DAX-1. HEK293T StAR-luciferase reporter, SF-1/DAX-1 repression relief. inhibition, % at 6.8 µM. hit rate 1.1% among 370,000;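 active = inhibition above the mean over all tested compounds plus 3 SD, cut at about 3.6% in these data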;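 note: 0% = DAX-1 cells with DMSO and 100% = cells lacking DAX-1 with DMSO; higher inhibition means more luminescence from relief of DAX-1 repression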
hgDAF-12 ag – H. glycines DAF-12 receptor agonists, primary screen, cell-based, luminescence, HEK293, GAL4 fusion, UAS-luciferase | hit rate 1.8% among 370,000 | Nuclear hormone receptor DAF-12 (Heterodera glycines), GAL4 fusion | AID 687014, 2013 | activation, % at 6.8 µM | HEK293 GAL4-hgDAF12 UAS-luciferase reporter, agonist luminescence; normalized to butyrate control;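 active = activation above a cutoff set at the mean of all screened compounds plus 3 SD, cut at about 10% in these data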;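 note: 0% = DMSO wells and 100% = sodium butyrate wells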
SMARCA2 conf – SMARCA2 (BRM) function activators, confirmation, cell-based, luminescence, triplicate; shares compounds with SMARCA2 activ; activation, % at 9.1 µM; MG213 cells, MMTV-luciferase with dexamethasone, overnight; MG213 cells expressing E1A, Rb sequestered; DMSO wells 0%, reference activator 100%; hit rate 30% among 3,500; AID 652260, 2013;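 active = activation above its plate's cutoff, the mean activation of tested wells plus 3 SD, cut at about 7.9% in these data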
VP16 Luc act – GAL4-VP16 luciferase reporter activation, counter-screen for SMARCA2 (BRM) activator project, cell-based, pG5luc, luminescence, high throughput; HEK293 GAL4-VP16 pG5luc reporter; scaled: DMSO wells 0%, SAHA wells 100%; AID 686939, 2013; activation, % at 9.1 µM; hit rate 41% among 3,500; shares compounds with SMARCA2 activ;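 active = activation above the solvent-only control well mean plus 3 SD, averaged across control plates, cut at about 5.2% in these data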
Active calls of the source: *.

Screening COc1ccc(/C=N/Nc2cc(C)nc3c(C)cccc23)cc1 returned ssDAF12 agonist -2, hcDAF-12 act -2, DAX1 inh-1 -1, SMARCA2 activ 9.1*, DAX1 inh-2 0, hgDAF-12 ag 2, SMARCA2 conf 32* and VP16 Luc act 1.
CCN(CC)C(=O)C1CCCN(C(=O)CCn2nnnc2CN2CCOCC2)C1 (stereo not given) was read as ssDAF12 agonist -1, hcDAF-12 act 5, DAX1 inh-1 0, SMARCA2 activ -3, DAX1 inh-2 1 and hgDAF-12 ag 1.
For CCN(C(=O)CSc1nc(C2CC2)n(-c2ccccc2)n1)C1CCS(=O)(=O)C1 (stereo not given) the results were ssDAF12 agonist 0, hcDAF-12 act 0, DAX1 inh-1 -1, SMARCA2 activ -1, DAX1 inh-2 1 and hgDAF-12 ag 2.
N=c1n(CCN2CCCC2)c2ccccc2n1CC(O)c1ccc(Cl)c(Cl)c1 (stereo not given) was read as ssDAF12 agonist -1, hcDAF-12 act 1, DAX1 inh-1 2, SMARCA2 activ 14*, DAX1 inh-2 1, hgDAF-12 ag -2, SMARCA2 conf -10 and VP16 Luc act 2.
CCc1ccc(OCC(=O)NC(=S)Nc2cccc(CO)c2)c(Br)c1 was read as ssDAF12 agonist 0, hcDAF-12 act 3, DAX1 inh-1 -1, SMARCA2 activ 2, DAX1 inh-2 2 and hgDAF-12 ag 7.
O=C(Nc1ccc2c(c1)ncn2-c1ccccc1)c1ccco1 was read as ssDAF12 agonist -1, hcDAF-12 act 0, DAX1 inh-1 1, SMARCA2 activ 11*, DAX1 inh-2 1, hgDAF-12 ag 5, SMARCA2 conf 16* and VP16 Luc act 7.9*.
COc1ccccc1CN(C)C(=O)c1cccc(S(=O)(=O)N2CCCc3ccccc32)c1 was read as ssDAF12 agonist -2, hcDAF-12 act -1, DAX1 inh-1 0, SMARCA2 activ -2, DAX1 inh-2 -2 and hgDAF-12 ag 0.
`COc1ccccc1N(Cc1cc(=O)[nH]c2ccccc12)C(=O)c1ccccc1` gave ssDAF12 agonist -1, hcDAF-12 act -1, DAX1 inh-1 0, SMARCA2 activ 9.8*, DAX1 inh-2 0, hgDAF-12 ag -5, SMARCA2 conf -2 and VP16 Luc act 0.
CCn1c(SCc2nc3ccccc3s2)nc2cc(S(=O)(=O)N3CCOCC3)ccc21 was read as ssDAF12 agonist 0, hcDAF-12 act 5, DAX1 inh-1 2, SMARCA2 activ 10*, DAX1 inh-2 1, hgDAF-12 ag 9, SMARCA2 conf 3 and VP16 Luc act 4.
O=C(Nc1ccc2oc(-c3ccccc3Cl)nc2c1)c1cncc(Br)c1 was read as ssDAF12 agonist -2, hcDAF-12 act 1, DAX1 inh-1 1, SMARCA2 activ 8.1*, DAX1 inh-2 0, hgDAF-12 ag 5, SMARCA2 conf 0 and VP16 Luc act 5.
CCCCNC(=O)C(=O)NCc1ccncc1 was read as ssDAF12 agonist -2, hcDAF-12 act -1, SMARCA2 activ -4, DAX1 inh-2 0 and hgDAF-12 ag 1.
For CS(=O)(=O)c1ccc(C(=O)OCc2nnc(-c3ccccc3)o2)cc1[N+](=O)[O-] the results were ssDAF12 agonist -2, hcDAF-12 act -1, DAX1 inh-1 -1, SMARCA2 activ 12*, DAX1 inh-2 0, hgDAF-12 ag -1, SMARCA2 conf -13 and VP16 Luc act 9.0*.
For CC1(C)c2ccccc2-c2nc3ccccc3cc2C1O (stereo not given) the results were ssDAF12 agonist 0, hcDAF-12 act 4, DAX1 inh-1 1, SMARCA2 activ -3, DAX1 inh-2 0 and hgDAF-12 ag 4.
Screening COc1cccc(/C=N/N=C(\N)c2nonc2N)c1O returned ssDAF12 agonist 0, hcDAF-12 act 3, DAX1 inh-1 3, SMARCA2 activ 8.6*, DAX1 inh-2 3, hgDAF-12 ag 13*, SMARCA2 conf 7 and VP16 Luc act 12*.
`Clc1ccc(-c2nnc(C3CCCCC3)o2)cc1` gave ssDAF12 agonist -1, hcDAF-12 act -2, DAX1 inh-1 1, SMARCA2 activ 1, DAX1 inh-2 0 and hgDAF-12 ag 4.
`O=C1C(=Cc2ccc(F)cc2)Cc2ccccc21` gave ssDAF12 agonist 0, hcDAF-12 act 0, SMARCA2 activ 5, DAX1 inh-2 0 and hgDAF-12 ag 4.
For N#Cc1cnc2sc3ccccc3n2c1=N the results were ssDAF12 agonist 0, hcDAF-12 act 3, DAX1 inh-1 1, SMARCA2 activ 9.5*, DAX1 inh-2 2, hgDAF-12 ag 7, SMARCA2 conf 9.2* and VP16 Luc act 7.0*.
For CCC(=O)Nc1c(C(=O)Nc2ccc3c(c2)OCCO3)oc2ccccc12 the results were ssDAF12 agonist 0, hcDAF-12 act 4, DAX1 inh-1 0, SMARCA2 activ 0, DAX1 inh-2 3 and hgDAF-12 ag 9.
`c1ccc(-c2nc3nc4ccccc4nc3n2Cc2ccco2)cc1` gave ssDAF12 agonist 0, hcDAF-12 act 4, DAX1 inh-1 2, SMARCA2 activ 8.0*, DAX1 inh-2 1, hgDAF-12 ag 9, SMARCA2 conf 7 and VP16 Luc act 14*.
Screening O=C(CNC(=O)c1ccccc1F)NCCc1ccc(Cl)cc1Cl returned ssDAF12 agonist -1, hcDAF-12 act -1, DAX1 inh-1 0, SMARCA2 activ 9.5*, DAX1 inh-2 0, hgDAF-12 ag -2, SMARCA2 conf -2 and VP16 Luc act 2.
Screening CS(=O)(=O)c1ccc(C(=O)OCC(=O)N2CCOCC2)cc1[N+](=O)[O-] returned ssDAF12 agonist -1, hcDAF-12 act 0, SMARCA2 activ 8.2*, DAX1 inh-2 0, hgDAF-12 ag -1, SMARCA2 conf 18* and VP16 Luc act 1.
`CCCn1c(SCC(=O)/C(C#N)=C(\C)N)n[nH]c1=O` gave ssDAF12 agonist -1, hcDAF-12 act -1, DAX1 inh-1 0, SMARCA2 activ -6, DAX1 inh-2 0 and hgDAF-12 ag -1.
